Assay results from PubChem BioAssay (NCI).
About 83,000 compounds went through this panel and 20% of them were active in at least one assay; those are over-represented in the sample as a whole.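 The endpoint reported here, percent growth, reads 100 for growth as untreated, 0 for no net growth and -100 for all cells dead.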 The source made the active and inactive calls. How the source made its calls: active means growth percent below 10; inactive means the rest.

Experiments:
Test in all cases: NCI-60 one-dose screen, 48 h (100 = growth as untreated, 0 = no growth, -100 = all killed)
Settings in all cases: 10 µM unless noted
[1] = test system: NCI-H23 lung
[2] = test system: NCI-H226 lung
[3] = test system: NCI-H322M lung
[4] = test system: HOP-62 NSCLC
[5] = test system: NCI-H460 lung
[6] = test system: HOP-92 NSCLC
[7] = test system: NCI-H522 lung
[8] = test system: A549/ATCC NSCLC
[9] = test system: 786-0 renal
[10] = test system: COLO 205 colon
[11] = test system: DU-145 prostate
[12] = test system: K-562 leukemia
[13] = test system: MALME-3M melanoma
[14] = test system: MDA-MB-231 breast
[15] = test system: RXF 393 renal
[16] = test system: SF-268 CNS
[17] = test system: SF-295 CNS
[18] = test system: SF-539 CNS
[19] = test system: M14 melanoma

Measured: growth

COC(=O)[C@]12CC[C@@H](C)[C@H](C)[C@@H]1C1=CC[C@@H]3[C@@]4(C)C[C@@H](O)[C@H](O)[C@@](C)(CO)C4=CC[C@@]3(C)[C@]1(C)CC2
active: [1] -57.8% | [2] -47.4% | [3] -84.7% | [4] -61% | [5] -63.4% | [6] -77.6% | [7] -2.22% | [8] -14.1% | [9] -74.1% | [10] -76.7% | [11] -41.4% | [12] -22.8% | [13] -74.8% | [14] -63.7% | [15] -88.3% | [16] -49.2% | [17] -83.3% | [18] -89.9% | [19] -68.1%

COC(=O)CCCCCn1c2ccccc2c2c3c(c4c5ccccc5[nH]c4c21)C(=O)N(O)C3=O
inactive: [1] 44.1% | [2] 74.4% | [3] 62.4% | [4] 26% | [5] 33.4% | [6] 79.4% | [8] 80.3% | [9] 76.6% | [10] 36.5% | [11] 80.6% | [12] 23.8% | [13] 96% | [14] 41.8% | [15] 64.9% | [16] 45.6% | [17] 59.6% | [18] 25.3% | [19] 39.5%
active: [7] -60%

COc1cccc(-c2nn(-c3ccccc3)cc2-c2ccnc(NCCNS(=O)(=O)c3cccc(F)c3)c2)c1
active: [7] 3.7% | [14] 9.24%
inactive: [1] 38.4% | [2] 39.3% | [3] 59% | [4] 55.3% | [5] 24.2% | [6] 22.3% | [8] 24.8% | [9] 25.9% | [10] 16.6% | [11] 58% | [12] 11.9% | [13] 78.2% | [15] 44.1% | [16] 48.1% | [17] 13.2% | [18] 52.3% | [19] 27.2%

CCc1cccc(CC)c1NC(=O)c1sc2nc3c(cc2c1N)CCCC3
inactive: [1] 87% | [2] 83.2% | [3] 92.8% | [4] 50.5% | [5] 91.1% | [6] 51.2% | [7] 41.9% | [8] 69.7% | [9] 87.8% | [10] 105% | [11] 98.6% | [12] 26.6% | [13] 54.3% | [14] 79.5% | [15] 81.6% | [16] 82.6% | [17] 45.7% | [18] 74.5% | [19] 52%

CC1(c2ccccc2)OC1C(=O)O (stereo not given)
inactive: [1] 94.1% | [2] 104% | [3] 97.9% | [4] 107% | [5] 107% | [6] 119% | [7] 97.8% | [8] 105% | [9] 99.7% | [10] 115% | [11] 108% | [12] 111% | [13] 88.5% | [14] 110% | [15] 103% | [16] 106% | [17] 101% | [18] 96.1% | [19] 95.2%

CCC(c1ccc(OC)cc1)C(CC)c1ccc(O)c(CN2CCCCC2)c1 (stereo not given)
active: [10] -12.9%
inactive: [1] 63.5% | [2] 70% | [3] 70.7% | [4] 95.5% | [5] 77.1% | [6] 52.2% | [7] 72.3% | [8] 84% | [9] 59.5% | [11] 86.6% | [12] 15.4% | [13] 28.1% | [14] 77.6% | [15] 53.7% | [16] 86.1% | [17] 78.9% | [18] 69.3% | [19] 44.3%

Clc1ccc(Cn2cc(-c3nc4ccc(Br)nc4n3Cc3ccc(Cl)cc3)c3cccnc32)cc1
inactive: [1] 65.9% | [2] 77.7% | [3] 81.1% | [4] 82.7% | [5] 97.4% | [6] 65.4% | [7] 70% | [8] 95.9% | [9] 90.5% | [10] 94.5% | [11] 105% | [12] 78.9% | [13] 92.4% | [14] 53.1% | [15] 83% | [16] 89.2% | [17] 83.9% | [18] 86% | [19] 89.8%

O=S(=O)(NCCCNc1cc(-c2cn(-c3ccccc3)nc2-c2cccc(O)c2)ccn1)c1ccc(F)cc1
active: [9] -4.8% | [10] -66.1% | [12] 3% | [14] -0.971% | [17] 5.71%
inactive: [1] 44.4% | [2] 54.1% | [3] 51.2% | [4] 53.8% | [5] 24.9% | [6] 57.7% | [7] 37.6% | [8] 38.8% | [11] 59.5% | [13] 35.9% | [15] 39.7% | [16] 44.5% | [18] 38.8% | [19] 26.6%

COc1cccc(-c2nn(-c3ccccc3)cc2-c2ccnc(NCCNS(=O)(=O)c3ccccc3)c2)c1
active: [7] 9.95% | [12] 6.57%
inactive: [1] 39.5% | [2] 41.2% | [3] 62.8% | [4] 58.6% | [5] 28.6% | [6] 19.4% | [8] 34.4% | [9] 42.7% | [10] 10.6% | [11] 57.5% | [13] 69.1% | [14] 18.4% | [15] 63.7% | [16] 50% | [17] 20.6% | [18] 57.1% | [19] 29.8%

O=C(NO)c1ccc(Cn2c(=O)n(CCc3ccc(O)cc3)c(=O)c3ccccc32)cc1
active: [1] -8.51% | [7] 7.74% | [18] 3.09%
inactive: [2] 82.5% | [3] 80.4% | [4] 68.1% | [5] 60.4% | [6] 80% | [8] 84.2% | [9] 83.4% | [10] 19.6% | [11] 42.1% | [12] 24.9% | [13] 39.3% | [14] 39.1% | [15] 29.8% | [16] 59.2% | [17] 79.1% | [19] 36.9%

Nc1c(C(=O)Nc2c(Cl)cccc2Cl)sc2nc3c(cc12)C(=O)CCC3
inactive: [1] 48.5% | [2] 71.2% | [3] 56.7% | [4] 30.7% | [5] 12.9% | [6] 42.6% | [8] 38% | [9] 29% | [11] 41.1% | [12] 16.6% | [13] 35.2% | [14] 51.1% | [15] 23.7% | [16] 57.8% | [17] 18.8% | [19] 12.1%
active: [7] 6.59% | [10] 7.4% | [18] 5.18%

COc1cc2c3c(c4c5ccccc5[nH]c4c2c(OC)c1OC)C(=O)N(O)C3=O
inactive: [1] 54.9% | [2] 42.6% | [3] 37.4% | [4] 38% | [5] 26.9% | [6] 78.4% | [7] 45.7% | [8] 60.3% | [9] 69.6% | [10] 61.1% | [11] 71.7% | [12] 20.8% | [13] 78.5% | [14] 44.2% | [15] 52.2% | [16] 49.3% | [17] 47.8% | [18] 30.9% | [19] 37.5%

N#Cc1cnc2cc(OC[C@@H](O)CO)c(NC(=O)C3CCCC3)cc2c1Nc1ccc(OCc2cccc(F)c2)c(Cl)c1
active: [4] -51.9% | [5] 0.536% | [6] -37.2% | [7] -58.5% | [11] -90.8% | [12] 0.239% | [13] -48.8% | [14] -58.5% | [15] -62.6% | [17] 1.06% | [18] -32.5% | [19] -53%
inactive: [1] 13.6% | [2] 38.5% | [3] 35.7% | [8] 47.9% | [9] 43.6% | [10] 49.6% | [16] 23.1%

CC/C(=N/NC(N)=O)c1ccccc1
inactive: [1] 98.6% | [2] 97.8% | [3] 102% | [4] 107% | [5] 108% | [6] 103% | [7] 99.5% | [8] 96.4% | [9] 98.5% | [10] 119% | [11] 108% | [12] 101% | [13] 105% | [14] 102% | [15] 108% | [16] 107% | [17] 89.8% | [18] 95.1% | [19] 106%

COC(=O)[C@]12CC[C@@H](C)[C@H](C)[C@@H]1C1=CC[C@@H]3[C@@]4(C)CC(=O)[C@H](OC(=O)c5ccco5)[C@@]5(C)COC(=C45)C[C@@]3(C)[C@]1(C)CC2
inactive: [1] 33.5% | [2] 23.6% | [3] 53.7% | [4] 34.4% | [6] 60.6% | [7] 26.9% | [8] 25% | [11] 37.9% | [12] 23.7% | [13] 21.9% | [14] 40.4% | [15] 44.5% | [16] 40.7% | [17] 35.6% | [18] 39% | [19] 22.2%
active: [5] 9.59% | [9] 6.39% | [10] -40.6%
